Test results published in the supplement of paper PMC6555819.

What was measured:
Assay in all cases: PBM binding z-score (relative to random genomic background probes); higher = stronger binding; sequences stand for … in GC…GCGATTGACAGCGTAGAATGAAGG
[1] = tested on: PPARg:RXRa DBDmut IVT, anti-RXR (DBD mutation: RXRa K156A/R161A, NR concentration 270 nM, RXRa partner concentration 90 nM)
In short: (§1)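 Ligand-free nuclear receptor dimers were applied to custom Agilent 4×180K protein-binding microarrays whose double-stranded probes carried direct-repeat seeds, single-nucleotide variants, half-site ablations and random human genomic background sequences in 34-nt variable regions. Incubation lasted 1 h. Binding z-scores were computed against the random background probes from regression-normalized fluorescence.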

[2] = tested on: PPARg:RXRa IVT, anti-PPARg (NR concentration 270 nM, RXRa partner concentration 90 nM)
In short: as §1

[3] = tested on: PPARg DBDmut:RXRa IVT, anti-PPARg (DBD mutation: PPARg1 K132A/R137A, NR concentration 270 nM, RXRa partner concentration 90 nM)
In short: as §1

[4] = tested on: PPARg DBDmut IVT, anti-PPARg (DBD mutation: PPARg1 K132A/R137A, NR concentration 270 nM)
In short: as §1

[5] = tested on: PPARg homodimer (NR concentration 180 nM)
In short: as §1

[6] = tested on: PXR:RXRa (NR concentration 270 nM, RXRa partner concentration 90 nM)
In short: as §1

[7] = tested on: PXR homodimer (NR concentration 270 nM)
In short: as §1

[8] = tested on: RARa:RXR (NR concentration 270 nM, RXRa partner concentration 90 nM)
In short: as §1

[9] = tested on: RARa homodimer (NR concentration 270 nM)
In short: as §1

[10] = tested on: RARb:RXRa (NR concentration 270 nM, RXRa partner concentration 90 nM)
In short: as §1

Sequence	PBM binding z-score [1]	PBM binding z-score [2]	PBM binding z-score [3]	PBM binding z-score [4]	PBM binding z-score [5]	PBM binding z-score [6]	PBM binding z-score [7]	PBM binding z-score [8]	PBM binding z-score [9]	PBM binding z-score [10]
AGAACGAGTGCAATGAGTTGATAGCACGGGTGGC	-0.425	-0.173	-0.0779	-0.15	-0.623	1.9	7.51	-0.248	-1.04	0.212
CCTACTGGGCCATTCAGAGGTCATTGACCATATG	4.24	4.24	0.0159	0.229	2.02	4.93	2.23	4.52	0.388	3.17
CAAACTAGGTTAAAGGTCAAAGTCGAGCCAACCA	7.78	8.2	3.63	3.37	5.35	6.11	1.51	7.9	3.41	4.76
TCTCCTAGGTCAGTTGGTCAGCTAACGAGCTGCC	2.85	3.32	1.43	0.66	1.05	0.732	-0.3	0.918	0.238	3.52
CCTAGCAGGCCAATCTGGGTCATTCAAGGCTTGA	3.81	4.05	-1.11	-0.944	0.0423	1.63	-0.53	1.04	-0.337	1.17
CCAGACAGGTGAGAAGGTAAATCAGCCTCGATTA	0.792	0.856	-0.421	-0.384	0.684	0.0672	-0.0292	0.359	-0.00331	0.508
CAAACTAGGTCACCGGAAGTTCAAAGTCCGCATG	8.47	9.21	5.32	4.81	7.04	6.19	6.26	5.86	1.72	4.85
TCATATAGGTAAATGCTAGTTGAAAGTCCGATCT	4.01	2.25	1.08	1.1	0.913	0.488	0.757	0.405	1.01	0.37
CGAACTAGGTCAGAACAGGACAGAGAAGGATGAT	7.13	7.18	1.45	0.658	0.782	0.74	0.047	0.515	0.919	2.88
GCTAGTTGGTCAGTAAAAGGTCACACACCGGTCG	1.12	2.86	-0.0862	0.91	4.27	4.95	1.3	5.91	3.23	4.19
CGTCCAACGTCAATGCTAGGTCAGTGAAAGCATT	0.0923	0.146	-0.91	-0.198	-0.138	0.124	-0.688	0.602	-0.434	1.33
ACAGACAGGTGATGAAGGGAACTCAGGCTATCAT	0.344	0.145	0.471	-0.0521	0.0738	-0.382	0.482	-0.121	0.0733	0.0899
CCTCGGAGCACAGAAGGTCAGAGCTGTCCGCTTT	0.355	-0.108	-1.25	-1.67	1.34	1.87	0.017	2.1	-0.245	2.62
GGGACGAGGGCAAGTTGATAGCAGAGTTTGATGG	2.39	2.34	-0.115	0.569	1.21	1.15	0.763	0.688	-0.141	2.91
AGCACGAGGGCAATGAGTTGATAGCACGGGTGGC	1.23	0.791	-0.0946	-0.486	-0.285	1.56	5.64	0.00535	-0.029	2.14
GATACAGGGTCAGCTAGAGGCCAGTGTATGGAAA	0.823	2.25	0.256	-0.378	3.5	3.29	0.17	4.54	-0.191	4.15
CTCGAAAGGTCGTGCTCAGGTGAGTAGACCAAAC	0.641	1.86	1.76	0.659	3.39	3.11	-0.191	4.48	-0.171	3.91
TGAATGAGGTGATAAGATCAGGGAACGTTGCAAA	1.64	2.01	0.612	0.281	-0.472	-0.0646	-0.0145	0.43	-0.23	0.351
CAAATTAGGTCAAGGTCAAAGTCGGTTTGTGCCA	8.62	8.52	4.74	1.94	5.8	5.5	3.06	5.77	4.26	5.2
GCTAGTTGGTCAGTAAAAGGTCCCACACCGGTCG	0.066	0.0788	-0.0613	-0.438	0.327	-0.35	-0.579	0.0824	0.292	0.845
AATGCAGGGTCACTAGGCCAGAGTAGGTACGAAT	4.1	5.62	1.45	0.273	2.1	3.26	0.127	4.25	0.109	4.13
CCTAGCAGGCCAGGGTCACTTAAGCATTTCGCTT	0.351	1.01	-1.25	-0.972	0.813	2.15	-0.248	2.71	0.0986	2.54
CGAACTAGGTCATCCAGAACAGTGAATACATTGA	8.45	8.49	6.73	4.45	3.59	1.48	0.368	2.32	0.855	3.83
ACAGACAGGTGATGAAGGTAACTCATGCTATCAT	0.199	0.711	-0.0414	-0.123	-0.0711	-0.216	-0.133	-0.118	0.279	0.221
